High-throughput results: PubChem BioAssay, National Center for Advancing Translational Sciences (NCATS)
Pf growth 48h – P. falciparum growth inhibition at 48 hours (one generation). P. falciparum luciferase growth in erythrocytes, 48 h. AID 504832. Potency, µM (titrated, usually from 28.7 µM), actives largely listed as inhibitors. 310,000 compounds, 5.9% hits
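Luminescence readout; reporter = integrated firefly luciferase in P. falciparum. RBC culture at 2% hematocrit, 0.1% parasitemia final, 37 C/5% CO2; decreased signal taken as growth inhibition.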
Shiga inhibitor – Shiga toxin inhibition. Vero cells, Shiga toxin protein synthesis inhibition reporter. inhibition, % at 38.7 µM. 290,000 compounds, 9.2% hits; in the data active = inhibition mostly above about 28%, no sharp cut-off; inactive = mostly below about 43%
Cycloheximide cs – affects cycloheximide protein synthesis inhibition readout, counter-screen; cell reporter, cycloheximide protein synthesis inhibition counterscreen; AID 2314; max response, %; 300,000 compounds, 12% hits; in the data active = max response mostly above about 13%, no sharp cut-off; inactive = mostly below about 14%; note: read at 38.3 µM for the half of the compounds with a filed dose
Pf growth 96h – P. falciparum growth inhibition at 96 hours; P. falciparum luciferase reporter growth, 96 h; Potency, µM (highest dose often 28.7 µM), hits mostly inhibitors; 320,000 compounds, 6.9% hits
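P. falciparum expressing integrated firefly luciferase, in erythrocytes at 2% hematocrit, 0.05% parasitemia, incubated with compounds 96 h at 37 C, 5% CO2. Growth inhibition read as loss of luminescence; two-generation exposure targets delayed-death apicoplast inhibitors.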
NS1 inh – inhibitors of influenza NS1 protein function. Potency, µM (series often up to 46.1 µM). AID 2326. 270,000 compounds, 0.4% hits; calls by dose curve; note: actives are rising curves; nearly all actives have a fitted effect of over 50% in size
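Growth recovery, yeast-based: influenza A NS1 expressed in S. cerevisiae causes slow growth, and suppressors are detected by OD600. The parent strain without NS1 is used as positive control.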
Numbers stand for hits; 0 = inactive; ? = inconclusive; - = not tested or not shown; + = active, no number. Rows were chosen to be rich in hits. Some 21% of all compounds tested hit in one or more screens of this group. Unless noted, calls come from the whole dose curve; as a rule, active = well fitted inhibition curve with a large enough effect; inconclusive = small, poorly fitted or top-dose-only effect, or another doubt; inactive = no such curve, though single readings can be large or run the other way.

SMILES | Pf growth 48h | Shiga inhibitor | Cycloheximide cs | Pf growth 96h | NS1 inh
CCc1c(C)sc(NC(=O)c2cc(C)on2)c1C#N | 0 | 0 | 0 | 0 | 0
O=C(NCc1ccccc1)C1=C[C@@H](c2coc3ccccc3c2=O)C[C@@H](OCc2ccc(CO)cc2)O1 | ? | 0 | 0 | 4.15µM | 0
CCN1CCN(C(=O)C2(NC(=O)Nc3ccccc3Cl)CCCCC2)CC1 | 0 | 0 | 0 | 0 | 0
O=[N+]([O-])c1ccc(Cl)c(S(=O)(=O)Nc2ccc(S(=O)(=O)N3CCOCC3)cc2)c1 | 0 | 0 | 0 | 0 | 0
CCN(CC)c1ccc(S(=O)(=O)N2CCOCC2)cc1NC(=O)CN1CCc2ccccc2C1 | 10µM | 0 | 0 | ? | 0
O=c1cc(C(F)(F)F)[nH]c2c(OC(F)(F)F)cccc12 | 0 | 0 | 0 | ? | 0
COc1ccc(CCNC(=O)c2cc3c(=O)n4cccc(C)c4nc3n(CC3CCCO3)c2=N)cc1 (stereo unspecified) | 1.47µM | 0 | 0 | ? | 0
O=C(/C=C/c1ccc(O)c(O)c1)c1ccc(O)cc1O | - | 35 | 10 | - | -
O=C(NCc1ccccn1)Nc1ccccc1 | 0 | 82 | 43 | 0 | 0
Cn1cccc1C(=O)OCC(=O)NC1CCS(=O)(=O)C1 (stereo unspecified) | 1.5µM | 0 | 0 | 0 | 0
CCOc1ccc(CN(C)C(=O)CNC(=O)c2ccc3ccccc3c2)cc1OC | 0 | 0 | 0 | 0 | 0
CC(C)CNC(=O)COC(=O)CCC(=O)c1ccc(Cl)cc1 | 0 | 0 | 0 | 0 | -
CC(=O)NC1(C(F)(F)F)N=C2SCCN2C1=O (stereo unspecified) | - | 0 | 0 | 0 | 0
CC(=O)c1cccc(NC(=O)c2cc(-c3ccc(C)cc3)on2)c1 | 0 | + | 30 | 0 | 0
COC(=O)CN(C)C(=O)c1ccccc1OC1CCN(S(C)(=O)=O)CC1 | 0 | 0 | 0 | 13.1µM | 0
Fc1ccc(-c2cc3nc(-c4ccccc4)cc(N4CCOCC4)n3n2)cc1 | - | 0 | 0 | 0 | 0
CCNc1oc(/C=C/c2ccc(OCC)cc2)nc1C#N | ? | 38 | 16 | ? | 0
CCOC(=O)CSc1nc2ccccc2n1CC(=O)N(C(C)C)C(C)C | 0 | 0 | 0 | ? | 0
CCOC(=O)Cc1csc(NC(=O)c2cc(C)cc(C)c2)n1 | 0 | 0 | 0 | ? | 0
Clc1ccc(NCc2nnc3n2CCCCC3)cc1 | 0 | 0 | 0 | - | 0
O=[N+]([O-])c1cc(Cl)ccc1Sc1cccc2cccnc12 | - | 0 | 0 | 0 | 0
CN(C)c1ccc(C(=O)NCC2CCCO2)cc1 (stereo unspecified) | 0 | 64 | 43 | ? | 0
Cc1ccc(Cn2ccsc2=NC(=O)CCl)cc1 | ? | 45 | 32 | ? | -
COc1ccc(/C=C/C(=O)NC(=S)N2CCN(c3ccccn3)CC2)cc1OC | ? | 0 | 0 | 0 | 0
CCCOP(=O)(c1ccc(N(C)C)cc1)C(O)c1ccccc1OC (stereo unspecified) | 0 | 0 | 0 | 0 | 0
SMILES | Pf growth 48h | Shiga inhibitor | Cycloheximide cs | Pf growth 96h | NS1 inh
Cc1nn2c(-c3ccncc3)ccnc2c1Cl | ? | 0 | 0 | 0 | -
COc1ccc(CCNS(=O)(=O)CCNC(=O)c2ccc3c(c2)OCO3)cc1 | 0 | - | - | 0 | -
COC(=O)CCC(=O)N1CCCC(CO)(Cc2ccccc2F)C1 (stereo unspecified) | 0 | 0 | 0 | 0 | 0
CN(C)c1ccc(-c2noc(C3CCN(S(=O)(=O)c4cccc(Cl)c4)CC3)n2)cc1 | ? | 0 | 0 | 0.19µM | 0
CN(Cc1ccccc1)C(=O)c1ccco1 | 0 | 0 | 0 | 11.7µM | 0
CC(=O)c1sc(C(C)(C)C)cc1NC(=O)c1ccccc1C(=O)O | 0 | 0 | 0 | 0 | 0
Cc1ccc(C(=O)Nc2cccc(-c3cnc4ccccc4n3)c2)cc1 | 0 | 0 | 0 | 0 | 0
Fc1ccc(N2CCN(C(c3cccs3)c3nnnn3CCc3ccccc3)CC2)cc1 (stereo unspecified) | 13µM | 0 | 0 | 0 | 0
Cc1ccc(NC(=O)C2C3CCCCC32)cc1[N+](=O)[O-] (stereo unspecified) | 0 | 58 | 48 | ? | 0
OCCC1CN(Cc2ccccc2-c2ccco2)CCN1C1CCCC1 (stereo unspecified) | 9.3µM | 0 | 0 | ? | 0
CCOC(=O)c1ccc2c(c1)n(CCCS(=O)(=O)[O-])c(/C=C/c1ccc(Cl)cc1)[n+]2CC | 9.3µM | 0 | 0 | ? | 0
O=C1c2cccc(O)c2C(=O)c2c(O)cccc21 | 0 | 0 | 0 | 0 | 0
CCOc1ccc(C(C)C)cc1S(=O)(=O)N1CCN(C(=O)c2ccco2)CC1 | ? | 0 | 0 | 0 | 0
Cn1nc(C(F)(F)F)c(-c2ccc(F)cc2)c1NC(=O)c1cccnc1 | ? | 0 | 0 | ? | 0
CC(C)CCNC(=O)C(=O)Nc1cc2c3c(c1)CCC(=O)N3CCC2 | 0 | 0 | 0 | ? | 0
Cc1cccc(NC(=O)c2ccc(N3CCOCC3)c([N+](=O)[O-])c2)n1 | 0 | 72 | 38 | 0 | 0
